Assay outcomes from PubChem BioAssay.
The list is not random: actives were taken first. Their share in the collection is about 12%.
HP1b binding inh – HP1-beta chromodomain-methylated histone interaction inhibition; Potency, µM (titrated, usually from 114 µM), inactives show at the top dose activity change, negative = inhibition, most hits filed as inhibitors; AlphaScreen HP1-beta / biotin-H3K9me3 peptide binding; P83916; 390,000 tested, 0.56% active; AID 540317; further: potency means the concentration at half of the fitted maximal effect; nearly all actives have a fitted effect of over 70% in size
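HP1-beta protein (50 nM final) preincubated 30 min at room temperature with biotinylated H3(1-18)K9me3 peptide (50 nM) in PBS pH 7.4, 0.01% Tween-20, then compound added for 30 min. AlphaScreen streptavidin donor/nickel chelate acceptor beads (10 ug/mL final), 30 min dark, luminescence read.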
BAZ2B block – inhibitors of human BAZ2B bromodomain; AlphaScreen BAZ2B-H3K14Ac peptide displacement; Potency, µM (highest dose often 114 µM), for inactives: at the top dose activity change, negative = inhibition, most hits filed as inhibitors; 360,000 tested, 4.4% active; AID 504333; further: potency means the concentration at half of the fitted maximal effect; on the % scale 0 is the no-effect control and ±100 the full control effect; nearly all actives have a fitted effect of over 60% in size
Target sequence (Q9UIF8 whole entry, looked up): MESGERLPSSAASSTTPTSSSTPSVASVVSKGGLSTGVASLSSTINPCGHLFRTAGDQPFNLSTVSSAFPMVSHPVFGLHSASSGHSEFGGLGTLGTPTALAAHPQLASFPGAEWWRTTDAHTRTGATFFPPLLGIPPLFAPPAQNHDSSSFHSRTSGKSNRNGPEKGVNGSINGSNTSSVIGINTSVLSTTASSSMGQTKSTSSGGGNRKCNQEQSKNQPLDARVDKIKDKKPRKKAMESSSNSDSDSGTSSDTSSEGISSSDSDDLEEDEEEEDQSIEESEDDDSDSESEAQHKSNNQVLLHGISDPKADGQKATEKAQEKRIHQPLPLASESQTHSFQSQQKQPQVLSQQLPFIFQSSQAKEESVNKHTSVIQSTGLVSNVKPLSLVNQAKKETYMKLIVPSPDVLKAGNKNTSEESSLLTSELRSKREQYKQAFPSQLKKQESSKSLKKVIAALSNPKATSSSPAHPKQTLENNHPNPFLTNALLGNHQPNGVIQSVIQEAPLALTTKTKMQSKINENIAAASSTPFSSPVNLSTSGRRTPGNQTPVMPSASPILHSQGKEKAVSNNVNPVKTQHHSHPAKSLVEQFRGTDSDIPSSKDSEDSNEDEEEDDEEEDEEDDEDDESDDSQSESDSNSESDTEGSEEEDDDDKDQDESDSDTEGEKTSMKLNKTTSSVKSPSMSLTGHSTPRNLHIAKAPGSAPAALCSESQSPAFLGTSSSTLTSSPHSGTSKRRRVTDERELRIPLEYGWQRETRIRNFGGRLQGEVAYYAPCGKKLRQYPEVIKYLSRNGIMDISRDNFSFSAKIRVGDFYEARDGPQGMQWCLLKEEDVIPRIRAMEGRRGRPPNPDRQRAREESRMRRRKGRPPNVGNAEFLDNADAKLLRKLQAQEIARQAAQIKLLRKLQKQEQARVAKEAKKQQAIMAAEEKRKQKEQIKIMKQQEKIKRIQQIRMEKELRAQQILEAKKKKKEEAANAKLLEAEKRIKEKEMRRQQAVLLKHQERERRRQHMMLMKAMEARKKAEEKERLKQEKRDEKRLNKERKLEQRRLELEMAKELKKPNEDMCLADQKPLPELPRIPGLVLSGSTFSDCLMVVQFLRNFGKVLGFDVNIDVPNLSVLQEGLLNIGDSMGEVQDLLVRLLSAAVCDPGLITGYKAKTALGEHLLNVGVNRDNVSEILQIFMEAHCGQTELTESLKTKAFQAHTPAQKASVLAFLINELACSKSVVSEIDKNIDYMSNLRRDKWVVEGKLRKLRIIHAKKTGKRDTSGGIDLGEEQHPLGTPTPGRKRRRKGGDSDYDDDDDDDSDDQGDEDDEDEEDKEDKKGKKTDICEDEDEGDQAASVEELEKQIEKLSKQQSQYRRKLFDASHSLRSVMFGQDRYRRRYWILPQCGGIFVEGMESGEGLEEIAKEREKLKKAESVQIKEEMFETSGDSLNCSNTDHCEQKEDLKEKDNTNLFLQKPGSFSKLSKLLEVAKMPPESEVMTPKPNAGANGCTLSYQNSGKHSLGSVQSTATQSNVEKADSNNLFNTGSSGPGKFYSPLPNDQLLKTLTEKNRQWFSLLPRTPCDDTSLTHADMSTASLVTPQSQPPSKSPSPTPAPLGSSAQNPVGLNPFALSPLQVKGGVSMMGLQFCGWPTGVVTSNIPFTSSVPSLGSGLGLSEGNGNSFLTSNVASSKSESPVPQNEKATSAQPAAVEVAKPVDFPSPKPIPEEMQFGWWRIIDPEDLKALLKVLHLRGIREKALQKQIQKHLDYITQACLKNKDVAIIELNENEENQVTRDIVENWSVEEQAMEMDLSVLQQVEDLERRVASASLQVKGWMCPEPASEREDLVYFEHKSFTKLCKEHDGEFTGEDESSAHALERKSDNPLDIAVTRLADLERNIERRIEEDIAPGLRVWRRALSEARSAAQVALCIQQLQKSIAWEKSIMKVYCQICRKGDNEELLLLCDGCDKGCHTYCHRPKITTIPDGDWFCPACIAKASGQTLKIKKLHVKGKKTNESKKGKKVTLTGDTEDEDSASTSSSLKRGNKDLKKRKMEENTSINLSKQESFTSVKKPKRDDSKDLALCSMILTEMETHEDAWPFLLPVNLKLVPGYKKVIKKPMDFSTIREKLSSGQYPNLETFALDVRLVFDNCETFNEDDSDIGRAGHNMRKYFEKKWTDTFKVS
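Compounds, titrated to a top concentration of 110 uM, were incubated 30 min at room temperature with preformed BAZ2B/acetyl-K14 H3 peptide complex (50 nM each). Proximity signal was measured by AlphaScreen after 20 min with beads.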
G9a block – inhibitors of human histone lysine methyltransferase G9a. Potency, µM (doses to about 102 µM), without a hit: top-dose activity, negative = inhibition, usual class: inhibitors. Q96KQ7. G9a H3K9 monomethylation, AlphaScreen, 2 h. 350,000 tested, 8.8% active. AID 504332; further: potency means the concentration at half of the fitted maximal effect; on the % scale 0 is the no-effect control and ±100 the full control effect; nearly all actives have a fitted effect of over 75% in size
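Compounds were preincubated with 20 nM G9a for 15 min, after which biotinylated H3K9 peptide (500 nM) and SAM (20 uM) started a 2 h room-temperature reaction. Monomethylated product was quantified by antibody-based AlphaScreen chemiluminescence.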
PLK1 PBD inh – PLK1 (human) polo-box domain binding inhibition | Plk1 PBD binding of FITC phosphopeptide, fluorescence polarization | Potency, µM, for the others: max response, negative = inhibition, most hits filed as inhibitors | 360,000 tested, 2.8% active | AID 720504; further: potency means the concentration at half of the fitted maximal effect; series mostly up to about 57 µM; on the % scale 0 is the no-effect control and ±100 the full control effect; nearly all actives have a fitted effect of over 65% in size
JMJD2A Tudor inh – inhibitors of human JMJD2A Tudor domain; Potency, µM (doses to about 114 µM), without a hit: at the highest dose activity change, negative = inhibition, usual class: inhibitors; AlphaScreen JMJD2A-Tudor / H3K4me3 peptide binding; O75164; 390,000 tested, 4.4% active; further: potency means the concentration at half of the fitted maximal effect; on the % scale 0 is the no-effect control and ±100 the full control effect; nearly all actives have a fitted effect of over 50% in size
PI5P4Ka inh – PI5P4K alpha (human) kinase inhibition | P48426 | 330,000 tested, 1.2% active | PI5P4Kalpha enzyme, ADP-Glo luminescence, 60 min; stronger effect = lower value | max response, %; active means max response of -50% or lower; inconclusive means between -30% and -50%; inactive means -30% or higher; further: value at the top dose of about 77 µM; on the % scale 0 is the no-effect control and ±100 the full control effect
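Quantitative HTS of the MLSMR library against PI5P4Kalpha with substrate. ATP added last at 5 microM final; room temperature, 60 minutes. Remaining ATP depleted, ADP converted and read as luminescence.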
* = called active by the depositor; u = inconclusive; x = not tested or not shown; [ ] = remark or other dose. Unless noted, the call rests on the fitted dose curve; in most records, active means well fitted curve in the direction sought with a large enough effect; inconclusive means small, poorly fitted or top-dose-only effect, or another doubt; inactive means no such curve, though single readings can be large; an effect the other way counts as inactive or inconclusive.

SMILES	HP1b binding inh	BAZ2B block	G9a block	PLK1 PBD inh	JMJD2A Tudor inh	PI5P4Ka inh
Cn1c(O)c(C=Nc2ccc(N3CCOCC3)cc2)c(=O)n(C)c1=S	9%	1%	2%[59 µM]	-19%	-4%	1
Cc1ccc(S(=O)(=O)NNC(=O)c2ccccc2O)cc1	4%	1%	-9%[59 µM]	-4%	3.2µM*	4
Cc1ccc2nc(-c3ccncc3)[nH]c2c1	41%	u	-7%	8%	-6%	-2
Cc1cc(NC(c2ccc(Cl)cc2)c2ccc3cccnc3c2O)no1 (stereo not drawn)	23%	45µM*	23%[59 µM]	-5%	u	10
COc1ccc(OC(=O)C2CC(=O)N(c3ccc(C)cc3)C2)cc1 (stereo not drawn)	25%	1%	u	-3%	15%	-8
O=c1[nH]c(=O)n2ncnc2[nH]1	x	x	x	-8%	x	u
Cc1cc(OCC(=O)Nc2cnn(CCCC(=O)O)c2)ccc1[N+](=O)[O-]	58%	5%	-34%	2%	-1%	-1
COC(=O)CNC(=S)NC(=O)c1ccc(C(C)(C)C)cc1	22%	-23%	18µM*	u	-32%	-13
CCOC(=O)c1c(C)[nH]c(C)c1S(=O)(=O)N(C)CC(=O)Nc1ccc(C)c(F)c1	23%	2%	-10%[59 µM]	x	-10%	x
O=S(=O)(Nc1ccc(Br)cc1)c1cccc2nonc12	7%	-34%	79µM*	-7%	-29%	2
Cc1cc(=O)[nH]c(=O)n1Cc1ccccc1	-14%	x	-32%	-4%	-16%	-84*
CCOC(=O)c1c(NC(=O)c2cccnc2Cl)sc(C(=O)N(C)C)c1C	-11%	0%	25µM*	u	-13%	-7
CC(=O)N(Cc1ccccc1)c1ccccc1C(=O)O	32%	-9%	18%	-9%	10%	-2
Cc1ccc(-c2cc(=O)c3cc(F)ccc3[nH]2)cc1	41%	2%	-2%	2%	-4%	-5
CCc1ccc(-c2cn3c(n2)sc2cc(C(=O)NCCCc4ccccc4)ccc23)cc1	24%	-5%	-1%[59 µM]	x	-26%	x
O=C(/C=C/c1ccc(N2CCCCC2)c([N+](=O)[O-])c1)c1ccc(O)cc1	35µM*	40µM*	-25%[12.7 µM]	-7%	28µM*	-3
O=C(CSc1ccc(-c2ccccn2)nn1)Nc1nccs1	16%	-9%	40%	-1%	2.5µM*	-1
CCOC(=O)/C=C1/N(C)c2ccccc2C1(C)C	35%	-18%	4%	-8%	-7%	6
COc1ccc(N=CC2CCCCC2=O)c([N+](=O)[O-])c1 (stereo not drawn)	45µM*	x	x	3%	25µM*	3
CC(C)(C)c1ccc(-c2nnc(SCC(=O)O)n2N)cc1	42%	1%	45µM*	-11%	-11%	x
C/C(=N\NC(=S)NC1CCCCC1)c1ccc(O)cc1	u	u	35µM*	17µM*	u	7
Cc1ccc(S(=O)(=O)N2C[C@H]3[C@H]4C(=O)N(c5ccccc5)C(=O)[C@H]4C[C@H](OC(=O)NC4CCCC4)[C@@]3(O)C2)cc1	x	x	x	-4%	x	4
CCCCc1nnc(NC(=O)CN2C(=O)c3ccccc3C2=O)s1	19%	-37%	-34%	-5%	-1%	-2
Oc1ccc(/C(Cc2ccccn2)=N\Nc2ccccc2)c(O)c1	-28%	32µM*	4µM*	-4%	u	29
O=C(O)CN1C(=O)C2(OCCO2)c2cc(Br)ccc21	60%	x	x	-13%	10%[57.1 µM]	-1
SMILES	HP1b binding inh	BAZ2B block	G9a block	PLK1 PBD inh	JMJD2A Tudor inh	PI5P4Ka inh
O=C1c2cc([N+](=O)[O-])cc3cc([N+](=O)[O-])cc(c23)C(=O)N1c1ccccn1	-32%	u	u	u	u	-28
CC1C=CC(C)C(C(=O)O)C1C(=O)O (stereo not drawn)	-5%	50µM*	u	u	45µM*	-1
COc1ccc(NC(=O)c2sc3nc(N4CCOCC4)c4c(c3c2N)CC(C)(C)OC4)cc1	59%	-1%	x	1%	-5%	-3
Cc1nc2cc(NC(=O)C3COc4ccccc4O3)ccc2s1 (stereo not drawn)	5%	-28%	50µM*	-3%	-16%	2
CN(C)c1ccc(/C=N/NC(=O)c2ccccc2Cl)cc1	-7%	-35%	40µM*	-4%	-31%	-4
CC(=O)Nc1cccc(-c2csc(Nc3ncccn3)n2)c1	x	-12%	16µM*	x	x	x
CC(C)C(=O)Nc1nc(-c2ccc3c(c2)CCN3C(=O)C2CC2)cs1	6%	-16%	u	1%	0%	-12
O=C1CCCN1CCCNCC(=O)N1c2ccccc2Sc2ccccc21	u	22µM*	u	-6%	10µM*	-1
O=C1c2ccccc2NC(c2cccc(F)c2)N1Cc1ccco1 (stereo not drawn)	13%	56µM*	u	-9%	-25%	x
O=C(NCC(=O)N1CCN(c2ccccc2O)CC1)c1cccs1	13%	-17%	u	3%	-24%	-12
Cc1cccc(C)c1N(CC(=O)Nc1cc(Cl)ccc1Oc1ccccc1)S(C)(=O)=O	28%	11%	13µM*	0%	-12%	13
Fc1cccc(NC(=S)NNc2ccccc2)c1	u	40µM*	50µM*	u	56µM*	0
COc1ccccc1C(=O)NNC(=S)Nc1ccccc1	28%	5%	28µM*	-4%	-7%	-8
CCn1c2ccccc2c2cc(NC(C)=O)ccc21	25%	2%	5%	-2%	-28%	3
CCOC(=O)Nc1ccc2nc(-c3cscn3)[nH]c2c1	x	x	x	-7%	x	0
COc1ccc(Oc2ncnc3c2oc2ccccc23)cc1	46%	2%	11%[59 µM]	x	5%	x
Cc1c(Cc2c(C)n(C)n(-c3ccccc3)c2=O)c(=O)n(-c2ccccc2)n1C	46%	4%	-5%	-8%	19%[57.1 µM]	-8
